Out of some 370,000 compounds screened, about 1,600 (0.43%) were called active. Rule as the data show it: active = inhibition above about 24%; inactive = the rest. The list comes from a sample in which actives are over-represented; it also holds similar structures and randomly drawn compounds.
Molecular target: Major prion protein (Homo sapiens) (UniProt P04156)
Test: inhibitors of human cell surface prion protein PrPC, primary screen, cell-based, TR-FRET (AID 720596); also: 0% = median of the test wells and 100% = reference compound wells
Settings: TR-FRET read-out, at 13.8 µM, active compounds read high

`CCc1c(N=O)c(-c2ccccc2)n(O)[n+]1[O-]` was tested. Which inhibition did it give?
The inhibition was -1.69% (inactive).

With `CCNc1nc(NCC)nc(N(C)n2cnnc2)n1` as the molecule, how does the inhibition read?
Its inhibition is 3.48% (inactive).

`O=C(Cn1nnc(-c2ccccc2)n1)NC(=O)NC1CCCC1` was tested. Which inhibition did it give?
Its inhibition is 1.46% (inactive).

`O=c1[nH]cccc1-c1nc2ccccc2n1Cc1ccc(Cl)cc1` was tested. Which inhibition did it give?
Its inhibition is 48.8% (active).

For `Cc1ccc(C)c(S(=O)(=O)N2CCCOC2CNC(=O)C(=O)NC2CCCCC2)c1` (stereo unspecified), which inhibition is on record?
Its inhibition is -1.91% (inactive).

`CC(=O)NC(NC(=S)Nc1c(C)n(C)n(-c2ccccc2)c1=O)C(Cl)(Cl)Cl` (stereo unspecified) was tested. Which inhibition did it give?
Its inhibition is -1.39% (inactive).

For `O=C(CNC(=O)c1ccccc1)OC(C(=O)Nc1cc([N+](=O)[O-])ccc1F)c1ccccc1` (stereo unspecified), which inhibition is on record?
Its inhibition is 9.58% (inactive).

With `COc1ccc(CN2CCC(c3nc4ccc(Cl)cc4[nH]3)CC2)cc1` as the molecule, how does the inhibition read?
Its inhibition is -13.1% (inactive).

With `CC(=O)N1c2ccc(S(=O)(=O)N3CCC(C(=O)NCc4ccc(F)cc4)CC3)cc2CC1C` (stereo unspecified) as the molecule, how does the inhibition read?
Its inhibition is -0.57% (inactive).

Which inhibition does the source give for `C#CCSc1nnc(-c2sc3ccccc3c2Cl)o1` here?
Its inhibition is 3.9% (inactive).

How did the inhibition turn out when `CC(=O)N1c2ccc(S(=O)(=O)N3CCCC(C(=O)NCc4ccc(Cl)cc4)C3)cc2CC1C` (stereo unspecified) was run?
Its inhibition is 10.5% (inactive).

How did the inhibition turn out when `C=CCNC(=O)CSc1nc2scc(-c3ccco3)c2c(=O)n1CC=C` was run?
The inhibition was 25.2% (active).

Which inhibition does the source give for `C=CCn1c(O)c(/C=N/N2CCOCC2)c(=O)[nH]c1=S` here?
The inhibition was -4.21% (inactive).

For `CN(CCC(=O)Nc1cc(S(=O)(=O)N(C)C)ccc1Cl)CC(=O)Nc1ccc(F)cc1`, which inhibition is on record?
The inhibition was -6.03% (inactive).

For `Cc1ccc(CNC(=O)Nc2nnc([C@H]3C[C@H](O)[C@@H](CO)O3)s2)cc1`, which inhibition is on record?
The inhibition was 25.8% (active).

`N#Cc1c(-c2cccs2)nc(SCC(=O)c2ccc(Br)cc2)[nH]c1=O` was tested. Which inhibition did it give?
The inhibition was 49.9% (active).

With `CC(=O)N1c2ccc(S(=O)(=O)N3CCC(C(=O)NC4CCCCC4C)CC3)cc2CC1C` (stereo unspecified) as the molecule, how does the inhibition read?
Its inhibition is 6.59% (inactive).

How did the inhibition turn out when `Oc1c(Cl)cc(Cl)c(Cl)c1Cc1c(O)c(Cl)cc(Cl)c1Cl` was run?
Its inhibition is 28.9% (active).

With `CCOC(=O)C1CCN(C(=O)COc2cc(C)c(Br)c(C)c2)CC1` as the molecule, how does the inhibition read?
Its inhibition is 0.57% (inactive).

How did the inhibition turn out when `Cc1nnc(NC(=O)CCC(=O)N2CCC(C)CC2)s1` was run?
Its inhibition is -8.95% (inactive).

For `CC(=O)N1c2ccc(S(=O)(=O)N3CCCC(C(=O)Nc4cccc(F)c4)C3)cc2CC1C` (stereo unspecified), which inhibition is on record?
The inhibition was 51.1% (active).

For `N#Cc1ccc(-c2nc3c(Cl)cc(C(F)(F)F)cn3c2Cc2ccccc2C(F)(F)F)cc1`, which inhibition is on record?
Its inhibition is 6.77% (inactive).

`Cc1ccc(CN2CCCOCCS2(=O)=O)cc1` was tested. Which inhibition did it give?
The inhibition was 2.42% (inactive).

`CC(=O)c1c(C)[nH]c(=S)c(C#N)c1-c1ccc(F)cc1` was tested. Which inhibition did it give?
Its inhibition is 2.25% (inactive).

Which inhibition does the source give for `CCOC(=O)c1c(C)oc2cc(Br)c(OCC(N)=O)cc12` here?
Its inhibition is -4.57% (inactive).

With `CCOC(=O)C1(Cc2ccc(Cl)cc2)CCN(C(C)CCn2cccn2)CC1` (stereo unspecified) as the molecule, how does the inhibition read?
The inhibition was -7.01% (inactive).

How did the inhibition turn out when `O=C(Nc1ccc(F)cc1)Nc1nnc([C@H]2C[C@H](O)[C@@H](CO)O2)s1` was run?
Its inhibition is 1.64% (inactive).

Which inhibition does the source give for `Nc1cc2c(cc1Br)-c1ccc(F)cc1C2=O` here?
Its inhibition is -0.15% (inactive).

How did the inhibition turn out when `O=C(/C=C/c1ccc([N+](=O)[O-])o1)NNC(=O)c1ccc(F)cc1` was run?
Its inhibition is 64.7% (active).

`CCSc1nc(C)c(CCOc2cccc(C)c2)c(=O)[nH]1` was tested. Which inhibition did it give?
The inhibition was 4.37% (inactive).

With `COC(=O)c1sccc1NC(=O)CC1C(=O)NCCN1C(=O)Nc1ccc(F)cc1F` (stereo unspecified) as the molecule, how does the inhibition read?
The inhibition was 4.59% (inactive).

From PubChem BioAssay AID720596 (The Scripps Research Institute Molecular Screening Center, 2013)
